# Test results from paper PMC7862700, “An all-to-all approach to the identification of sequence-specific readers for epigenetic DNA modifications on cytosine”.
# Assays:
# Assay in all cases: DAPPL (digital affinity profiling via proximity ligation, sequencing); 10 mM Tris-HCl pH 7.5, 50 mM NaCl, 1 mM DTT, 4% glycerol, room temperature, 30 min; GST-TFs on glutathione beads, 16-mer random dsDNA library, 0.1% formaldehyde crosslink after washing; high values mean tight binding
# FEV = biological target: T1, FEV (Homo sapiens, UniProt Q99581 1-238); details: protein: recombinant; tags: N-terminal GST; dsDNA, one strand shown
# T1 sequence: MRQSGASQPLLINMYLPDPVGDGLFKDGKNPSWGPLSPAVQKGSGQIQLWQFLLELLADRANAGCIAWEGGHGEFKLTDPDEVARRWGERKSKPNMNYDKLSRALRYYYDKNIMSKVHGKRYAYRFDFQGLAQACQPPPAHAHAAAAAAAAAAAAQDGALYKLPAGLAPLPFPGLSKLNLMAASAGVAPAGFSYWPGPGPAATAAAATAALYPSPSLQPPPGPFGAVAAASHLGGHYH
# How it was run: (§1)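 Binding signal is each hexamer's read frequency for a factor divided by its frequency in the tag-only sample. The factors were GST-fused human transcription factors from yeast, captured on glutathione beads, DNA-barcoded and pooled with that sample. Pools were incubated with 200 nmole of a random double-stranded 16-mer DNA library in Tris/NaCl/DTT/glycerol buffer at room temperature for 30 min, then washed, crosslinked with 0.1% formaldehyde, proximity-ligated with BsaI/T4 ligase (1 h, 37 °C), PCR-amplified and sequenced on an Illumina NextSeq500.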
# ETV5 = ETV5 (Homo sapiens, UniProt P41161 1-510); details: protein: recombinant; tags: N-terminal GST; dsDNA, one strand shown
# Sequence of ETV5 (P41161 whole entry): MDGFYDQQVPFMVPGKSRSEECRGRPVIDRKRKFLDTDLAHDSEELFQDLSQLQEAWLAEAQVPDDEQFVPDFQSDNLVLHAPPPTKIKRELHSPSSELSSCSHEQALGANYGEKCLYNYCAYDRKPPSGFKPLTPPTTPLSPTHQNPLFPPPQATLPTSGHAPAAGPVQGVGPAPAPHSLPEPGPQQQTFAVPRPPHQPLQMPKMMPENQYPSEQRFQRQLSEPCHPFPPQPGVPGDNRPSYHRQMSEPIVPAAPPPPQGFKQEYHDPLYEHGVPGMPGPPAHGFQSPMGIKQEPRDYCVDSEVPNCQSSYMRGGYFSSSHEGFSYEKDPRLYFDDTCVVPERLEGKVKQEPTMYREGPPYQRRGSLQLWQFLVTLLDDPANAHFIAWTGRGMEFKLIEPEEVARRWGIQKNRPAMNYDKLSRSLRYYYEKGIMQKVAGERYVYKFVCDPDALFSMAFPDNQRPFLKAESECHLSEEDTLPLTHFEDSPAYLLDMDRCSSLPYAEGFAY
# How it was run: as §1
# HSF1 = HSF1 (Homo sapiens, UniProt Q00613 1-529); details: protein: recombinant; tags: N-terminal GST; chain copies: 3; dsDNA, one strand shown
# Sequence of HSF1 (Q00613 whole entry): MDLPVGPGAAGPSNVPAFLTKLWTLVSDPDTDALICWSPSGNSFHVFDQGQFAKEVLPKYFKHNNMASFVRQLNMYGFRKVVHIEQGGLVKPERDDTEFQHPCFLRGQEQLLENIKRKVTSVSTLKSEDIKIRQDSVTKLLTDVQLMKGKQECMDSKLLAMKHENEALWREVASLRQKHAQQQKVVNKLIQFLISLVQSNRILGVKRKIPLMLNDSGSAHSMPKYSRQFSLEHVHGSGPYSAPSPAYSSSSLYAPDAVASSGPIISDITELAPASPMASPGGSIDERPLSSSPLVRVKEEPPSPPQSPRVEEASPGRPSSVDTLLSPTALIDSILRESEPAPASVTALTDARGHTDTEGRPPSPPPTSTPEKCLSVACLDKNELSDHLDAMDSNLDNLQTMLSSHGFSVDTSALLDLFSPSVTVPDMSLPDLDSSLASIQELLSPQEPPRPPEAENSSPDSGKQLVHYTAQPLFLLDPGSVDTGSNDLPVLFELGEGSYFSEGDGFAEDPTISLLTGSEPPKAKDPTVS
# How it was run: as §1
# SPIC = biological target: T2, SPIC (Homo sapiens, UniProt Q8N5J4 1-248); details: protein: recombinant; tags: N-terminal GST; dsDNA, one strand shown
# T2 sequence: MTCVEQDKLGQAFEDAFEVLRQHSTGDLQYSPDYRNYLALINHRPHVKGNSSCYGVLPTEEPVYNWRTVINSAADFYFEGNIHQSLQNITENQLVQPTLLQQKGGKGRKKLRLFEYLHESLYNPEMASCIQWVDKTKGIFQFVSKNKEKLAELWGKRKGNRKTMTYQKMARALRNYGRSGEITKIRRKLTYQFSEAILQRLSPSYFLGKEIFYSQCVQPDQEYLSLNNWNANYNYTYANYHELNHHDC
# How it was run: as §1
# ELF4 = ELF4 (Homo sapiens, UniProt Q99607 1-663); details: protein: recombinant; tags: N-terminal GST; dsDNA, one strand shown
# Sequence of ELF4 (Q99607 whole entry): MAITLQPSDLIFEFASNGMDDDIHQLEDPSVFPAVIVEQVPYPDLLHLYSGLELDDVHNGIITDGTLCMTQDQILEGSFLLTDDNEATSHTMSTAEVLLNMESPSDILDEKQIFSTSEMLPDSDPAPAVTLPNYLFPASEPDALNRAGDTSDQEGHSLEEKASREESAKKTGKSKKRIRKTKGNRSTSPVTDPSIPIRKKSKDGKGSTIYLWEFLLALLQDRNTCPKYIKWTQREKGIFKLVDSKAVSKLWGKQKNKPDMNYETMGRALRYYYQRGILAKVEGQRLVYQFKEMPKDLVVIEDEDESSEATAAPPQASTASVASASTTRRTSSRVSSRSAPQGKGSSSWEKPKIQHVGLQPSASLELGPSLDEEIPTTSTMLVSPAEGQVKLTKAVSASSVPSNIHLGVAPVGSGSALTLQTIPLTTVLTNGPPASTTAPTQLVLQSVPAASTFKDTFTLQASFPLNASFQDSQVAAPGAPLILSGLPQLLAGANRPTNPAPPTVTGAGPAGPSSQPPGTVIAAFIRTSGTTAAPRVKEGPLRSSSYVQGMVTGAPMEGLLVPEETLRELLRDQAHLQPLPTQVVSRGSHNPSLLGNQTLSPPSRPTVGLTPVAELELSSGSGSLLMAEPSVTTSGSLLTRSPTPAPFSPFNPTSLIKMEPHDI
# How it was run: as §1
# ELK4 = biological target: T3, ELK4 (Homo sapiens, UniProt P28324-2 1-405); details: protein: recombinant; tags: N-terminal GST; dsDNA, one strand shown
# T3 sequence: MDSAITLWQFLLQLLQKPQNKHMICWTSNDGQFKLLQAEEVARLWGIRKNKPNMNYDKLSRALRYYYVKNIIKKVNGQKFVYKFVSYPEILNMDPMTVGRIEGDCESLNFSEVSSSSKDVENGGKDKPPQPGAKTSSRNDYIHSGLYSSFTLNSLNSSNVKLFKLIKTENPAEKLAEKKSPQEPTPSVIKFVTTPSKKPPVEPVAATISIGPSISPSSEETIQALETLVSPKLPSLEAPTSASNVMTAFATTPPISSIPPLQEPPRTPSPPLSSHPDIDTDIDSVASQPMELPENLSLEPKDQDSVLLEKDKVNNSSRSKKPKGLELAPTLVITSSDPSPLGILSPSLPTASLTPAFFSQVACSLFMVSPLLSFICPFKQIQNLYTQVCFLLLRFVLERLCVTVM
# How it was run: as §1
# ETV2 = biological target: T4, ETV2 (Homo sapiens, UniProt O00321 1-342); details: protein: recombinant; tags: N-terminal GST; dsDNA, one strand shown
# T4 sequence: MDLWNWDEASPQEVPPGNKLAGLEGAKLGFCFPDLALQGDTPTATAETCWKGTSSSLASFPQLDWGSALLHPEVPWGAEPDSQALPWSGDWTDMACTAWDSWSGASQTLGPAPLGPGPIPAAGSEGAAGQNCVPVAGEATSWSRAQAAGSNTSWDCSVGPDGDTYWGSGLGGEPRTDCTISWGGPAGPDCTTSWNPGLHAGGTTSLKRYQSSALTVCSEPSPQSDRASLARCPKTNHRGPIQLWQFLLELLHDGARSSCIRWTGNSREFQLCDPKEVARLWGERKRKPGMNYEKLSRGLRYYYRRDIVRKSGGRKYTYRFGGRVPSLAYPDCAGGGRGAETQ
# How it was run: as §1
# ELF3 = biological target: T5, ELF3 (Homo sapiens, UniProt P78545 1-371); details: protein: recombinant; tags: N-terminal GST; dsDNA, one strand shown
# T5 sequence: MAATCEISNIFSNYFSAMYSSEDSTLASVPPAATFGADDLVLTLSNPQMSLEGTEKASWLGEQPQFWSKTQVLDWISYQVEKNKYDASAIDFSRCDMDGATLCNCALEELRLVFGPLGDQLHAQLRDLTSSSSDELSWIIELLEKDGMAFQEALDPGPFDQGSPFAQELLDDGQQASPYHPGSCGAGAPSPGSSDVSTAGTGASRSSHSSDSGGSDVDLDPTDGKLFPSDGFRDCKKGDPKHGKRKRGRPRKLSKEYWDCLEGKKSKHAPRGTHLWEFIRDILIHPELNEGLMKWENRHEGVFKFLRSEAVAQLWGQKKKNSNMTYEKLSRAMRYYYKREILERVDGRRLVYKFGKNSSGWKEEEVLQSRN
# How it was run: as §1
# CRX = CRX (Homo sapiens, UniProt O43186 1-299); details: protein: recombinant; tags: N-terminal GST; dsDNA, one strand shown
# Sequence of CRX (O43186 whole entry): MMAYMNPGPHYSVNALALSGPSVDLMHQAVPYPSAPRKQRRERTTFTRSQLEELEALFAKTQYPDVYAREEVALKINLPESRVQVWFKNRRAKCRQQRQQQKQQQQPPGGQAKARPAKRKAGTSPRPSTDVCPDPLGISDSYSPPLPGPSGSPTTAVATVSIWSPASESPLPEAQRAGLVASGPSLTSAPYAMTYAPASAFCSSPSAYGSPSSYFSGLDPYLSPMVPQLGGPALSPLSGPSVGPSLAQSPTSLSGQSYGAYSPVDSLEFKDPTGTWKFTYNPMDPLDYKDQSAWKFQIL
# How it was run: as §1
# ETV1 = ETV1 (Homo sapiens, UniProt P50549 1-477); details: protein: recombinant; tags: N-terminal GST; dsDNA, one strand shown
# Sequence of ETV1 (P50549 whole entry): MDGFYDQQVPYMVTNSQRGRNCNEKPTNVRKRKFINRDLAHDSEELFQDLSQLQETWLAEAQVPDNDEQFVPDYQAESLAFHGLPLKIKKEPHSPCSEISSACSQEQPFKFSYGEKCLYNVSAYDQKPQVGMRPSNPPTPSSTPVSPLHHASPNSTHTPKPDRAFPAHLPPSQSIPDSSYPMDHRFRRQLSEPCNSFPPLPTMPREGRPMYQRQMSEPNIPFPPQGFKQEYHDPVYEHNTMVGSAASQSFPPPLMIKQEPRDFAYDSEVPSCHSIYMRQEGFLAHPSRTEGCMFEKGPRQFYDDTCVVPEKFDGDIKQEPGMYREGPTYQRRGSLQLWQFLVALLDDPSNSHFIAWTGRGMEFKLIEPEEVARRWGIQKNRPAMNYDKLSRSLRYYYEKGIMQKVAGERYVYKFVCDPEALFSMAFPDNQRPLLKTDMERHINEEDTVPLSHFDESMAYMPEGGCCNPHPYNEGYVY
# How it was run: as §1
# ERF = biological target: T6, ERF (Homo sapiens, UniProt P50548 1-548); details: protein: recombinant; tags: N-terminal GST; dsDNA, one strand shown
# T6 sequence: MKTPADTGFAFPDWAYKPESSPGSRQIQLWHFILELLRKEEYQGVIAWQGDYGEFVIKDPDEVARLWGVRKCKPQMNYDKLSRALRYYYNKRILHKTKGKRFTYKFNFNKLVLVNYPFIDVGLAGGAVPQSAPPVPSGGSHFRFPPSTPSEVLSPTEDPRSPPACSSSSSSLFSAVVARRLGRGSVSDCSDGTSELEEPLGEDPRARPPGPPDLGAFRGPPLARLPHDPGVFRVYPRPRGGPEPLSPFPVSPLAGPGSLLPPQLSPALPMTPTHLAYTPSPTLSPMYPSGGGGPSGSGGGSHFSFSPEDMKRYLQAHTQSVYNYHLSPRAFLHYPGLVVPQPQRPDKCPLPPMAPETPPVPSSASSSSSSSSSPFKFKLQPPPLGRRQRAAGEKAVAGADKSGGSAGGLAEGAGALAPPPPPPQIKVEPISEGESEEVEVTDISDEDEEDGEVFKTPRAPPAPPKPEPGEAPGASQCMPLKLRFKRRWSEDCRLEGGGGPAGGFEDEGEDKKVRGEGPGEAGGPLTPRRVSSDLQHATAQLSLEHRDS
# How it was run: as §1
# ETV3L = biological target: T7, ETV3L (Homo sapiens, UniProt Q6ZN32 1-361); details: protein: recombinant; tags: N-terminal GST; dsDNA, one strand shown
# T7 sequence: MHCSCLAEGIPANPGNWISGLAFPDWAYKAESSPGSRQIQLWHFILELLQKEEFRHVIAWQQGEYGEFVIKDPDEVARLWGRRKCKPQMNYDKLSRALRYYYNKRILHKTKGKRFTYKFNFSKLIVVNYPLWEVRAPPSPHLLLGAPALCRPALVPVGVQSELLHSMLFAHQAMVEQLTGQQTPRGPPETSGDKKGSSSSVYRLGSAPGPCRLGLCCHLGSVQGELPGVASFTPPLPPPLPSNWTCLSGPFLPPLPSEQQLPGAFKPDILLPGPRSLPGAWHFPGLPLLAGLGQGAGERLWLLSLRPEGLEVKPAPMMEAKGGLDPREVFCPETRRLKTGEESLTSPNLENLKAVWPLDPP
# How it was run: as §1
# ETS2 = biological target: T8, ETS2 (Homo sapiens, UniProt P15036 1-469); details: protein: recombinant; tags: N-terminal GST; dsDNA, one strand shown
# T8 sequence: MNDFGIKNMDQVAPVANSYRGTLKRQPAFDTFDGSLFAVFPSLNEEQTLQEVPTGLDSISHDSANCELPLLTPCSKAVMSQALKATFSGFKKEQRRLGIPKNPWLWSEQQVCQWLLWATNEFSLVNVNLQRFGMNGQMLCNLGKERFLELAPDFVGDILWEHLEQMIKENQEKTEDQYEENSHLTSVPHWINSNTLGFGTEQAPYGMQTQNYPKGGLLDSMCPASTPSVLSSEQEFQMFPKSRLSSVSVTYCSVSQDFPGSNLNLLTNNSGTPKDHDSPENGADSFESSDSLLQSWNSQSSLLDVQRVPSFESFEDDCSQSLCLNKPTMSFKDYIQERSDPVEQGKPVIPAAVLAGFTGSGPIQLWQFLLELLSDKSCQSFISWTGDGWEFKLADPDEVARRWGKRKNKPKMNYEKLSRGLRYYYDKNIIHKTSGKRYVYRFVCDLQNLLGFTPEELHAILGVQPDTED
# How it was run: as §1
# SPDEF = biological target: T9, SPDEF (Homo sapiens, UniProt O95238 1-335); details: protein: recombinant; tags: N-terminal GST; dsDNA, one strand shown
# T9 sequence: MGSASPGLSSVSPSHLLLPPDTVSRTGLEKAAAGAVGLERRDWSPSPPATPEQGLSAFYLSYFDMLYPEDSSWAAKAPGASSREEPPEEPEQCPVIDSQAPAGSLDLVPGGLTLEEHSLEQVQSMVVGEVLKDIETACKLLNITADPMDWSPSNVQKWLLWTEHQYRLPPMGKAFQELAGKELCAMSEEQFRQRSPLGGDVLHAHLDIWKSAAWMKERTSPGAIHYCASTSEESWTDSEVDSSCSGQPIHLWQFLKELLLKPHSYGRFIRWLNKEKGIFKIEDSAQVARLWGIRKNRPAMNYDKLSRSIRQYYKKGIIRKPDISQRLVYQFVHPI
# How it was run: as §1
# ETV7 = biological target: T10, ETV7 (Homo sapiens, UniProt Q9Y603 1-341); details: protein: recombinant; tags: N-terminal GST; dsDNA, one strand shown
# T10 sequence: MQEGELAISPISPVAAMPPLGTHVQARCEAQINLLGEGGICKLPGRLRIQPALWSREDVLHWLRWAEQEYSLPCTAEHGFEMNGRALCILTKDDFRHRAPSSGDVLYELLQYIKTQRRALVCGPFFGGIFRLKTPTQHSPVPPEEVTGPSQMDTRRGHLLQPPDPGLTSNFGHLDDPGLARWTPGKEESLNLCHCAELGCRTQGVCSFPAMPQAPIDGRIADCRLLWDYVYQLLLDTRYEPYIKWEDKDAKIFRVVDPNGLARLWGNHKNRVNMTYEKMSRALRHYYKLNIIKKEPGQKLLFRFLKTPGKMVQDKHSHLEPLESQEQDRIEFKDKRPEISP
# How it was run: as §1
# ELF5 = biological target: T11, ELF5 (Homo sapiens, UniProt Q9UKW6-2 1-255); details: protein: recombinant; tags: N-terminal GST; dsDNA, one strand shown
# T11 sequence: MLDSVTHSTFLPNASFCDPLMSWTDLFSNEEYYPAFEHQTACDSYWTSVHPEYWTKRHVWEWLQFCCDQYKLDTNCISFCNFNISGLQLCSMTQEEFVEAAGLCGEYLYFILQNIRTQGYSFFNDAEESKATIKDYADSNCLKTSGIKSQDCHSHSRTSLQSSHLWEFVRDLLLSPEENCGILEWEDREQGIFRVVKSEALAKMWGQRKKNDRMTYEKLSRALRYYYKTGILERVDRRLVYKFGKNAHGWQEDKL
# How it was run: as §1
# ETV3 = biological target: T12, ETV3 (Homo sapiens, UniProt P41162-2 1-143); details: protein: recombinant; tags: N-terminal GST; dsDNA, one strand shown
# T12 sequence: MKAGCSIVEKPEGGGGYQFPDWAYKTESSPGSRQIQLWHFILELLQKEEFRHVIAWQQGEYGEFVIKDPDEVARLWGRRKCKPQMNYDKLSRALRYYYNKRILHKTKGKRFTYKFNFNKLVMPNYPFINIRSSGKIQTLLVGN
# How it was run: as §1
# ETV6 = ETV6 (Homo sapiens, UniProt P41212 1-452); details: protein: recombinant; tags: N-terminal GST; dsDNA, one strand shown
# Sequence of ETV6 (P41212 whole entry): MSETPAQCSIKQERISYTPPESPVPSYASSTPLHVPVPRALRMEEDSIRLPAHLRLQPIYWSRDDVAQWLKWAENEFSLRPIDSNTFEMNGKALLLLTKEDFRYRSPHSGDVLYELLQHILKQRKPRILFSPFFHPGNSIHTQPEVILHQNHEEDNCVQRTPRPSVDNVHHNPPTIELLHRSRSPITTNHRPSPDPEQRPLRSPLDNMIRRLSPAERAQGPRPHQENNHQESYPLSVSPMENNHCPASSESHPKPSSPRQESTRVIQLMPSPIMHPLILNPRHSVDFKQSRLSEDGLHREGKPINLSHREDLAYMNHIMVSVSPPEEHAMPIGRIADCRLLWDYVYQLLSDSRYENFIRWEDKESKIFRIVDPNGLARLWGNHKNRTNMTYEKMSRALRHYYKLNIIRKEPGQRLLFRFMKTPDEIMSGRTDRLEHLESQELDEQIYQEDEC
# How it was run: as §1
sequence,measurement,setting,value
GTTCTC,binding signal,FEV,"1.32 fold enrichment (6-mer frequency, TF over GST control)"
same,binding signal,ETV5,"1.32 fold enrichment (6-mer frequency, TF over GST control)"
same,binding signal,HSF1,"2.29 fold enrichment (6-mer frequency, TF over GST control)"
same,binding signal,SPIC,"1.36 fold enrichment (6-mer frequency, TF over GST control)"
same,binding signal,ELF4,"1.28 fold enrichment (6-mer frequency, TF over GST control)"
same,binding signal,ELK4,"1.27 fold enrichment (6-mer frequency, TF over GST control)"
same,binding signal,ETV2,"1.33 fold enrichment (6-mer frequency, TF over GST control)"
same,binding signal,ELF3,"1.3 fold enrichment (6-mer frequency, TF over GST control)"
same,binding signal,CRX,"1.28 fold enrichment (6-mer frequency, TF over GST control)"
same,binding signal,ETV1,"1.34 fold enrichment (6-mer frequency, TF over GST control)"
same,binding signal,ERF,"1.22 fold enrichment (6-mer frequency, TF over GST control)"
same,binding signal,ETV3L,"1.35 fold enrichment (6-mer frequency, TF over GST control)"
same,binding signal,ETS2,"1.24 fold enrichment (6-mer frequency, TF over GST control)"
same,binding signal,SPDEF,"1.22 fold enrichment (6-mer frequency, TF over GST control)"
same,binding signal,ETV7,"1.26 fold enrichment (6-mer frequency, TF over GST control)"
same,binding signal,ELF5,"1.25 fold enrichment (6-mer frequency, TF over GST control)"
same,binding signal,ETV3,"1.35 fold enrichment (6-mer frequency, TF over GST control)"
same,binding signal,ETV6,"1.23 fold enrichment (6-mer frequency, TF over GST control)"
